Out of some 55,000 compounds screened, about 340 (0.62%) were called active. Another 3% or so got no clear call; they are omitted. Calls come from the whole dose curve; as a rule, active = well fitted cell-killing curve with a large enough effect; inconclusive = small, poorly fitted or top-dose-only effect; inactive = no such curve, though single readings can be large or run the other way. Many of the other results were omitted from the sample, so actives are more common in it than they were.
Assay: qHTS Screen for Compounds that Selectively Target Cancer Cells with p53 Mutations: Cytotoxicity of p53 Null Cells at the Permissive Temperature; note: nearly all actives have a fitted effect of over 55% in size;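 for activity change, negative = cytotoxicity: 0% = DMSO only and -100% = full killing by 100 µM tamoxifen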
Details: H1299-neo p53 null cells, ATP luminescence, 24 h, 32C; series mostly up to 46.1 µM; activity change, negative = cytotoxicity: at the top concentration
Description: NIH Chemical Genomics Center [NCGC] NIH Molecular Libraries Screening Centers Network [MLSCN] MLSCN Grant: 1 X01 MH079844-01 Assay Submitter (PI): Dr. SUN, YI, University of Michigan NCGC Assay Overview: Synthetic Lethal Screen for Compounds to Kill Cancer Cells with p53 Mutation. Tumor suppressor gene p53 serves as a major cellular barrier against tumorigenesis. […] The goal of this screening is to identify small molecule probes that selectively kill cancer cells with mutations in p53. This screening was carried out using two lines of H1299 lung cancer cells. The H1299-p53 A138V line express a temperature sensitive p53 mutant (p53ts) in which the mutant p53 protein (A138V) is in the mutant confirmation when grown at 39C (the nonpermissive temperature) and in the wild type conformation when grown at 32C (the permissive temperature). A H1299-neo line (p53 null) grown at both 39C and 32C were used as counter-screens to filter out false positive associated with temperature shifting. The small molecular compounds that selectively target mutant p53-containing cancer cells were selected as candidate probes for further study. A cytotoxicity assay based on the measurement of ATP contents in cells was used in this screen. Concentration-responses of all the compounds in the library collection were determined in qHTS using the cell lines and temperature conditions as above.
NCGC Assay Protocol Summary: Both the H1299-p53A138V and H1299-neo cell lines were provided by Dr.Yi Sun, a PI at the University Michigan. The cells were maintained and cultured at 37C. The resuspended frozen cells were used to plate the cells in the 1536-well assay plates at a density of 600 cells per well in 5 ul medium. The assay plates with the cells were incubated at 37C for 16 to 30 hours before the experiments. The library compounds in DMSO solution were added to the cells in assay plates and incubated 24 hours at 39C (for mutant p53 conformation) or 32C (for normal p53 conformation as control). An ATP_lite assay kit (PerkinElmer) was used to determine the cell viability. Tomaxifen (100uM) was used as the positive control for cell killing. Data were normalized to the controls for basal activity (DMSO only) and 100% killing (100uM tamoxifen). AC50 values were determined from concentration-response data modeled with the standard Hill equation. P53 assay protocol: 1. Reagent; 5 uL H1299-p53A138V or H1299-neo cell cells/well 2. Time; overnight; 37C incubation 3. Compounds; 23 nL; 5.9 nM to 46 uM 4. Controls; 23 nL; Tamoxifen 100 uM 5. Time; 24 hr; 32C incubation 6. Reagent; 3 uL; ATP_Lite reagent 7. Time; 20 min; Room Temperature 8. Detection; Luminescence; Viewlux plate reader Keywords: p53, synthetic lethal, cancer, cell viability, cytotoxicity, H1299 cell line, luminescence, MLSMR, MLSCN, NIH Roadmap, qHTS, NCGC
Potency is the fitted concentration of half-maximal effect.

Row | SMILES | Potency | activity change, negative = cytotoxicity
1 | Cn1cc(/C=C/c2nc3ccccc3c(=O)n2-c2ccccc2)c2ccccc21 | – | -4.84% (inactive)
2 | Cc1ccc(Cn2c(C)c3cnn(CC(=O)N4CCC5(CC4)OCCO5)c(=O)c3c2C)cc1 | – | 15% (inactive)
3 | CC(C)Oc1ccc(NC(=O)c2cc3ccccc3o2)cc1 | 10 µM (active) | –
4 | CCCCOc1ccc(C(=O)N2CC(=O)Nc3ccc(Br)cc3C2c2ccc(F)cc2)cc1 (stereo not given) | – | 38.6% (inactive)
5 | CC(C)(C)c1ccc(S(=O)(=O)Nc2ccc(O)c(Sc3nc4ccccc4s3)c2)cc1 | – | 42.8% (inactive)
